# Laboratory results published in PubChem BioAssay (NCI).
# Compounds without any hit were thinned out: in the full panel of roughly 83,000, 20% have a hit.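 Results are percent growth after 48 hours of single-concentration exposure. 100 means growth as in untreated cells, lower positive values show inhibition; negative values down to -100 show cell death.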 Unmarked numbers belong to inactive results. Active and inactive are the calls of the source. The calls were made as follows: active = growth percent below 10; inactive = the rest.
# What was measured:
# Test in all cases: NCI-60 one-dose screen, 48 h (100 = growth as untreated, 0 = no growth, -100 = all killed)
# [1] = test system: SR leukemia; details: 10 µM unless noted
# [2] = test system: RPMI-8226 leukemia; details: 10 µM
# [3] = test system: OVCAR-8 ovarian; details: 10 µM unless noted
# [4] = test system: OVCAR-5 ovarian; details: 10 µM unless noted
# [5] = test system: OVCAR-4 ovarian; details: 10 µM unless noted
# [6] = test system: SK-OV-3 ovarian; details: 10 µM
# [7] = test system: IGROV1 ovarian; details: 10 µM unless noted
# [8] = test system: OVCAR-3 ovarian; details: 10 µM unless noted
# [9] = test system: HS 578T breast; details: 10 µM unless noted
# [10] = test system: NCI/ADR-RES ovarian; details: 10 µM unless noted
# [11] = test system: T-47D breast; details: 10 µM
# [12] = test system: BT-549 breast; details: 10 µM unless noted
# [13] = test system: SW-620 colon; details: 10 µM unless noted
# [14] = test system: MCF7 breast; details: 10 µM unless noted
# [15] = test system: HCT-116 colon; details: 10 µM unless noted
# [16] = test system: HCC-2998 colon; details: 10 µM unless noted
# [17] = test system: KM12 colon; details: 10 µM unless noted
# [18] = test system: MDA-MB-435 melanoma; details: 10 µM unless noted
SMILES,growth [1],growth [2],growth [3],growth [4] [%],growth [5] [%],growth [6] [%],growth [7],growth [8],growth [9] [%],growth [10] [%],growth [11],growth [12] [%],growth [13],growth [14] [%],growth [15],growth [16],growth [17],growth [18]
C(=C\c1ccccc1)/CN1CCN(C(c2ccccc2)c2ccccc2)CC1,76.4%,77.1%,85.7%,101,87.1,108,122%,114%,93.4,81.7,79.7%,92.2,90.3%,92.4,95.8%,100%,104%,–
CCSc1nnc2c3cc(Br)ccc3n(C)c2n1,92.7%,104%,97.2%,105,98,105,90.8%,109%,111,109,–,95.6,103%,84.3,95.6%,111%,103%,104%
COc1cc(/C=C/C(=O)CC(=O)/C=C/c2cc(Br)c(OC)c(OC)c2)cc(Br)c1OC,49.6%,116%,102%,99.1,103,96.6,109%,102%,113,99.3,83.7%,–,114%,97.4,98.3%,109%,103%,–
O=c1[nH]c(=S)[nH]c(=O)n1Cc1cccc2ccccc12,102%,106%,99.7%,107,93.4,102,115%,113%,102,108,99.5%,107,103%,80.9,102%,86.5%,105%,–
NC(=O)c1cc(Cl)ccc1NC(=O)COc1ccccc1,23%,44.5%,60.1%,80.5,101,62.8,54.5%,27.2%,54.7,31.4,–,43.8,35.3%,30.5,31.5%,83.1%,38.3%,-56.9% (active)
FC(F)(F)c1cc(CNc2ncc(Br)c(Cl)n2)cc(C(F)(F)F)c1,85.8%,88.5%,101%,102,102,92.5,91.7%,120%,99.4,93.2,89.8%,83.7,105%,95.7,90.2%,102%,105%,–
O=C1c2ccccc2-c2cn(Cc3ccccc3)c3cccc(c23)C1c1cccnc1 (stereo not given),8.31% (active),64.5%,57.9%,75.9,64.3,37.6,54.5%,2.21% (active),78.1,26.5,43%,–,30.8%,12.4,27.9%,56.4%,30.5%,6.45% (active)
COc1cc(NC(=O)COc2ccccc2)c(C(N)=O)cc1OC,23.3%,9.18% (active),34.2%,48.8,93.9,30.4,43.9%,6.16% (active),29.6,10.2,–,59.5,26.8%,17.1,29.5%,47.1%,29.3%,-77.5% (active)
CCC12CCC3c4ccc(O)cc4CCC3C1CC(O)C2O (stereo not given),19.3%,89%,91.5%,103,82.7,98.7,82.8%,95.4%,76.8,47.1,93.9%,–,43%,75.5,64.6%,75.9%,53.5%,-2.42% (active)
Cc1ccc(S(=O)(=O)N2CCc3ccc(O)c4c3C2CCc2ccccc2-4)cc1 (stereo not given),76.5%,95.8%,98.8%,110,106,101,113%,99.1%,106,104,94%,–,102%,103,108%,104%,95.2%,97.7%
COc1cc(/C=C/C(=O)C(=Cc2ccc(F)c(F)c2)C(=O)/C=C/c2ccc(O)c(OC)c2)ccc1O,18.2%,19.9%,11.1%,115,39.3,94.4,5.44% (active),-11.9% (active),38.4,57.6,44.1%,–,-44.7% (active),35.8,-76.5% (active),-71.9% (active),1.53% (active),0.136% (active)
CC(=O)Nc1ccc(Sc2ccc([N+](=O)[O-])o2)cc1,26.1%,9.87% (active),-1.51% (active),94.8,23.5,120,42.2%,-8.53% (active),46.8,15.9,-34.3% (active),32.6,-76.5% (active),26.9,-82% (active),–,56.8%,9.62% (active)
COc1cc2nc(SCc3cc(OC)c(OC)c(OC)c3)n(-c3ccccc3OC)c(=O)c2cc1OC,23.8%,71.2%,84.6%,89,83.1,98.2,83.1%,48.2%,60.8,62.9,88.6%,87.5,76.4%,77,88%,94.6%,54.1%,–
Cc1nc(NN)c([N+](=O)[O-])c(NN)n1,73.5%,82.5%,102%,92.8,114,121,108%,99.9%,139,119,103%,107,104%,98.7,99.2%,–,104%,104%
CC(=O)OC[C@H](O)[C@@]1(O)CC[C@H]2[C@@H]3CCC4=CC(=O)CC[C@]4(C)[C@H]3[C@@H](O)C[C@@]21C,99.9%,89.8%,98.5%,96.6,105,90.8,111%,108%,114,102,113%,–,102%,112,98.4%,103%,105%,119%
NC(=S)N/N=C1\c2ccccc2-c2c(F)c(F)c(F)c(F)c21,2.57% (active),67.1%,39.6%,108,56.5,98.8,20.8%,61.6%,107,10.2,8.63% (active),–,59.8%,28.7,5.16% (active),90.1%,93.5%,99.6%
COc1ccc(C2OCC(C)(C)CO2)cc1OC,100%,95.6%,105%,100,104,107,139%,117%,109,108,97.3%,109,106%,104,109%,102%,112%,–
COc1cccc(C2CC(=O)Nc3cc4c(cc32)CCC4)c1OC (stereo not given),3.06% (active),50.6%,84.9%,99.5,76.2,44.5,57%,46.1%,67.7,42.1,57.1%,62.3,29.3%,29.3,57.7%,–,28.5%,-56.5% (active)
